# Data as given in the supplement of paper PMC11732987, “Enantioselective OTUD7B fragment discovery through chemoproteomics screening and high-throughput optimisation” (Communications Chemistry, 2025).
# A number with no mark means an inactive call.
# Key:
# Assay in all cases: log2 ratio of Biotin-Ahx-Ub-VS probe labelling (fragment/DMSO); higher = less target engagement (more negative = stronger competition), active = hit call of the paper (q ≤ 0.05, log2 ratio ≤ -1)
# Settings in all cases: compound concentration: 200 uM; treatment time: 3 h
# [1] = target: T1, OTUD6B (UniProt Q8N6M0)
# T1 sequence (whole entry): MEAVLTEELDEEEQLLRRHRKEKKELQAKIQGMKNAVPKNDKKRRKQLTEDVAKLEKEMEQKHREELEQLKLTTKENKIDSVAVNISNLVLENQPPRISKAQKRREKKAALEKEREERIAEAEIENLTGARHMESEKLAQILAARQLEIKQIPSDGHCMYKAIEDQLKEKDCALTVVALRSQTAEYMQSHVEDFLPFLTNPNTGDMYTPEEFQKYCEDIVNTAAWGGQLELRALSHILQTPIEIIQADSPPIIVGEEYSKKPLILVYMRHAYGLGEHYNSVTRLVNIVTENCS
# Summary of the method: (§1)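 The table lists average log2 ratios of fragment over vehicle, from an unpaired t-test on global-median-normalised Spectronaut label-free quantities. Proteins with ≥2 unique peptides were used. Samples were HEK293T lysate (495 µg) treated in triplicate with fragment at 200 µM or vehicle for 3 h, then with Biotin-Ahx-Ub-VS (0.5 µM final) for 1 h, with labelled DUBs NeutrAvidin-enriched and run by diaPASEF LC-MS/MS.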
# [2] = target: T2, OTUD7B (UniProt Q6GQQ9)
# T2 sequence (whole entry): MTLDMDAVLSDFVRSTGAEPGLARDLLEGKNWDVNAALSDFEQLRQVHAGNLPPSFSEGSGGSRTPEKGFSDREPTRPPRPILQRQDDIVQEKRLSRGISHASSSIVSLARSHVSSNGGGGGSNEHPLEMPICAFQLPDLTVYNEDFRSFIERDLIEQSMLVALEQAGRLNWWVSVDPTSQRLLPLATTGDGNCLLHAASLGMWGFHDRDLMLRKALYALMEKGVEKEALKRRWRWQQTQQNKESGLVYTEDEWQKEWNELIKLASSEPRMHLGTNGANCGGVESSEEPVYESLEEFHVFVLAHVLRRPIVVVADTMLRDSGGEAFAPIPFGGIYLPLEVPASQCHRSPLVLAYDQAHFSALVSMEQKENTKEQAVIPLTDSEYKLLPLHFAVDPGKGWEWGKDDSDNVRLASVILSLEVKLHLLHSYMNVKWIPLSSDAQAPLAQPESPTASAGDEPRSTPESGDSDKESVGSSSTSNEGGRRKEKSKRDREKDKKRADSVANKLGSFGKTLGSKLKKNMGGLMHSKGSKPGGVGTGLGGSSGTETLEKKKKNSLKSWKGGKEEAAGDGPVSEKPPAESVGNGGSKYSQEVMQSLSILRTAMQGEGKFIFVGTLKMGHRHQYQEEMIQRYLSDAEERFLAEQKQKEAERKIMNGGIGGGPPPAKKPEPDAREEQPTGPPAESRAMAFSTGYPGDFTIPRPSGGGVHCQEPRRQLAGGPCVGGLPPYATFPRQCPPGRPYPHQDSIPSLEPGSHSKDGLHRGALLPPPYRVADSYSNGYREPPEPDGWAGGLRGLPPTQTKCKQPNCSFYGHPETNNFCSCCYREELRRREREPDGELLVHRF
# Summary of the method: as §1
# [3] = target: PRPF8 (UniProt Q6P2Q9)
# Summary of the method: as §1
# [4] = target: T3, PSMD7 (UniProt P51665)
# T3 sequence (whole entry): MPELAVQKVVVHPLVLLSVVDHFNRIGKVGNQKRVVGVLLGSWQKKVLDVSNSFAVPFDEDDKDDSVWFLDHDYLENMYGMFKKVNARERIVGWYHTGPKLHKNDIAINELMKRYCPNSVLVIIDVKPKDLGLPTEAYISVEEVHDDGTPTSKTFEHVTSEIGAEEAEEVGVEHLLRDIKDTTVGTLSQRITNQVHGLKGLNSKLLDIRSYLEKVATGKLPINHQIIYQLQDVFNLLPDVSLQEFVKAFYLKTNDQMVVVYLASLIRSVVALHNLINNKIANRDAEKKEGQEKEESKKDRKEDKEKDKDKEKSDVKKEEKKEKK
# Summary of the method: as §1
# [5] = target: UCHL1 (UniProt P09936)
# UCHL1, sequence (P09936 whole entry, looked up): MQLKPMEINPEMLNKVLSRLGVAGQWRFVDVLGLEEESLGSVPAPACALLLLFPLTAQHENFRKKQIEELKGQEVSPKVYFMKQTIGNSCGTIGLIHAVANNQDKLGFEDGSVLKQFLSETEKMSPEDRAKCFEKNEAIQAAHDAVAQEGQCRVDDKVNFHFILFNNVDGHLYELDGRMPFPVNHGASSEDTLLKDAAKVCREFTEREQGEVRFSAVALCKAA
# Summary of the method: as §1
# [6] = target: T4, UCHL3 (UniProt P15374)
# T4 sequence (whole entry): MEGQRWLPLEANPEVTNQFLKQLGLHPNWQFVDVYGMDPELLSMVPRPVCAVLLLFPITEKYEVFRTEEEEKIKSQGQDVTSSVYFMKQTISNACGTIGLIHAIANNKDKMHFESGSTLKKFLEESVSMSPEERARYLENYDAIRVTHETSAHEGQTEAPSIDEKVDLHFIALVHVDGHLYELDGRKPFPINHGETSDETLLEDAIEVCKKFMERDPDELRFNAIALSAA
# Summary of the method: as §1
# [7] = target: T5, UCHL5 (UniProt Q9Y5K5)
# T5 sequence (whole entry): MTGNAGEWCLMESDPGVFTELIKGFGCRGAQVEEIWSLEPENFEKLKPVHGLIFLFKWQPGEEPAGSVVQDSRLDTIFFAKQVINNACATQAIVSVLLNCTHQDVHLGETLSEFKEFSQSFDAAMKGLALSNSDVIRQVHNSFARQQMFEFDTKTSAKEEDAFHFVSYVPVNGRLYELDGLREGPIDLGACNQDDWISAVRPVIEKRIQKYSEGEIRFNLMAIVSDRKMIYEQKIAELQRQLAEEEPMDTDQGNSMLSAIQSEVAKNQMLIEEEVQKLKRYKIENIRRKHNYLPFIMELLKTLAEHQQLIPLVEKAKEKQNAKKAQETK
# Summary of the method: as §1
# [8] = target: USP10 (UniProt Q14694)
# USP10, sequence (Q14694 whole entry): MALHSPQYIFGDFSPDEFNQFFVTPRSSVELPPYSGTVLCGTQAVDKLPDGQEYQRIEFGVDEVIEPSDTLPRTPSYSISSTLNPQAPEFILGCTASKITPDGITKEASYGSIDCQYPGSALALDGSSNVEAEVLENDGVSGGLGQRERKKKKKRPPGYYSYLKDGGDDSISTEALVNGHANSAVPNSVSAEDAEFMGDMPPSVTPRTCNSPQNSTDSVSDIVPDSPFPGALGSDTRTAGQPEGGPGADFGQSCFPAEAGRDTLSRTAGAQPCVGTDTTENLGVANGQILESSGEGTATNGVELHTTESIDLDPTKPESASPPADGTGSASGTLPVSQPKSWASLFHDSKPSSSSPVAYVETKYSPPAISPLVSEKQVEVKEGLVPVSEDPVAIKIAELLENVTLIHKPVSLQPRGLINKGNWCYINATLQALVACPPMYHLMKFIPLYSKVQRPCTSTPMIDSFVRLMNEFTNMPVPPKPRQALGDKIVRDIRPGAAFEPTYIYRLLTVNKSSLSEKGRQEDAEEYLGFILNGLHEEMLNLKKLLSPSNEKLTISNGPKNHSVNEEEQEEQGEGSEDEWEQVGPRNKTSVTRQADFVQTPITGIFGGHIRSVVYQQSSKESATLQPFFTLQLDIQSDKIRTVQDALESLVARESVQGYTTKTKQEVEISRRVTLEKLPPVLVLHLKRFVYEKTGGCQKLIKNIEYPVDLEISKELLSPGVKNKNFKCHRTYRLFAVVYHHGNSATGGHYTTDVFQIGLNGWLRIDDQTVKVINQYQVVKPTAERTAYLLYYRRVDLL
# Summary of the method: as §1
# [9] = target: T6, USP15 (UniProt Q9Y4E8)
# T6 sequence (whole entry): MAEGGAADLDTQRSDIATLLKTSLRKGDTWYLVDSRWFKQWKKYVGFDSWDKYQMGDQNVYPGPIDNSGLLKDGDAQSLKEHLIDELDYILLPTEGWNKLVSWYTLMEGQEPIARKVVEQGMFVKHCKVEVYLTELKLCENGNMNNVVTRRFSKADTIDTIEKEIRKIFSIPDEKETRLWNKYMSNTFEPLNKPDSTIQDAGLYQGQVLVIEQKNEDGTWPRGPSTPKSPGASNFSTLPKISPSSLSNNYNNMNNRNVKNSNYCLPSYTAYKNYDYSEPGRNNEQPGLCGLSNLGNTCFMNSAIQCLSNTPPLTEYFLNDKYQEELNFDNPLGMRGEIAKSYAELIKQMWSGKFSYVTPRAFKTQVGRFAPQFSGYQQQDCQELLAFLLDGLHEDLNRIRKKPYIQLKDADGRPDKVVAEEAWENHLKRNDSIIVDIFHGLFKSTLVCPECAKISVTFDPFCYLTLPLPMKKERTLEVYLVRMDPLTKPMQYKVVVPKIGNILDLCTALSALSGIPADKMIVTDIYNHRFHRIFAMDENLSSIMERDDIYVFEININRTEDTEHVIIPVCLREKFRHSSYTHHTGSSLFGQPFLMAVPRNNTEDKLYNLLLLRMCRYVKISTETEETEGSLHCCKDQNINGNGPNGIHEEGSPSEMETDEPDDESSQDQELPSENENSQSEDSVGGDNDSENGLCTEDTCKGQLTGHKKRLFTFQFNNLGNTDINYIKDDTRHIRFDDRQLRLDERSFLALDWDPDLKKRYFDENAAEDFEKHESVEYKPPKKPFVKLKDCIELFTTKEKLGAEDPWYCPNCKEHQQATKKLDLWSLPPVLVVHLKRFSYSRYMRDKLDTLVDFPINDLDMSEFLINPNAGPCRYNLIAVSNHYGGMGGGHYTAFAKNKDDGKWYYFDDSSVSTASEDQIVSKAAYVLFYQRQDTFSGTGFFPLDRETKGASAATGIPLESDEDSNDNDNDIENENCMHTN
# Summary of the method: as §1
# [10] = target: USP16 (UniProt Q9Y5T5)
# USP16, sequence (Q9Y5T5 whole entry, looked up): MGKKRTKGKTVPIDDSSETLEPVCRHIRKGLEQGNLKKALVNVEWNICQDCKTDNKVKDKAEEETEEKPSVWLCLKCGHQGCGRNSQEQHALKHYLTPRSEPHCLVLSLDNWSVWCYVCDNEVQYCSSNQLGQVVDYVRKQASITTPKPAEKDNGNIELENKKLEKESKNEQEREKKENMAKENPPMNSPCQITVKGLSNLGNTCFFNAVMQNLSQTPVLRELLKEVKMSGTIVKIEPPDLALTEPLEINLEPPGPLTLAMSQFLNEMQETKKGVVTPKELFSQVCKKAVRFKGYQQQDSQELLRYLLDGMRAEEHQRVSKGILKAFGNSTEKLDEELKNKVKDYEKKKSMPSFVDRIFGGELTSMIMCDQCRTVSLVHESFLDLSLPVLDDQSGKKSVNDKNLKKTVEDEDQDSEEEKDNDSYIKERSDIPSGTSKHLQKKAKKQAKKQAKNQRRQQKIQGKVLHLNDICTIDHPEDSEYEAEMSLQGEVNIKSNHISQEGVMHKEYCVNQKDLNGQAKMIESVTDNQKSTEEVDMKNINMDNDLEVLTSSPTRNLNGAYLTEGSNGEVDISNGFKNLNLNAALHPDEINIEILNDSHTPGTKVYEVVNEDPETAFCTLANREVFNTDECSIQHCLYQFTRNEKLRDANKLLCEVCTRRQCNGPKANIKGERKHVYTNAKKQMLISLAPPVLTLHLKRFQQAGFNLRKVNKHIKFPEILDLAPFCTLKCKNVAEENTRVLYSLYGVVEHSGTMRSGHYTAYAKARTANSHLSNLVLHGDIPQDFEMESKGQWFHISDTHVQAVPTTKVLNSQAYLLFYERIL
# Summary of the method: as §1
compound,measurement,setting,value
O=C(CCl)N1CCC(O)(Cc2ccc(F)cc2)C1 (stereo not given),log2 ratio of Biotin-Ahx-Ub-VS probe labelling,[1],0.0617
same,log2 ratio of Biotin-Ahx-Ub-VS probe labelling,[2],-0.082
same,log2 ratio of Biotin-Ahx-Ub-VS probe labelling,[3],-0.0432
same,log2 ratio of Biotin-Ahx-Ub-VS probe labelling,[4],-0.209
same,log2 ratio of Biotin-Ahx-Ub-VS probe labelling,[5],-1.12 (active)
same,log2 ratio of Biotin-Ahx-Ub-VS probe labelling,[6],0.0281
same,log2 ratio of Biotin-Ahx-Ub-VS probe labelling,[7],0.116
same,log2 ratio of Biotin-Ahx-Ub-VS probe labelling,[8],-0.309
same,log2 ratio of Biotin-Ahx-Ub-VS probe labelling,[9],-0.149
same,log2 ratio of Biotin-Ahx-Ub-VS probe labelling,[10],0.246
